Measured values: PubChem BioAssay AID1159580 (chemical genetic matrix, 2015)
Several values for one entry are separate records, joined by “and”; a condition that tells them apart may be missing. Identical values can stand only once. The whole screen tested about 5,500 compounds, of which about 2,000 (36%) were called active. Inconclusive results (about 18%) are left out. No stated cut-off is given here; in the data, active means normalized growth mostly below about 0.91 (no sharp cut-off); inconclusive means no clear call, values can overlap the other calls; inactive means mostly above about 0.92. Some of the results follow.

Test: chemical genetic growth profiling, strain panel (AID 1159580);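 further: tested at 20 µM; growth read once vehicle control cultures reached saturation at 30 °C; 1 = growth at the plate median or of vehicle wells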
Details: growth OD

Measured: normalized growth

NC(N)=NC(N)=Nc1ccccc1
inactive: S. cerevisiae deletion strains, locus YJR066W, strain TOR1, stronger effect = lower value 0.931 | S. cerevisiae deletion strains, locus YKL009W, strain mrt4, stronger effect = lower value 0.998 | S. cerevisiae deletion strains, locus YKL068W, stronger effect = lower value 0.996 | S. cerevisiae deletion strains, locus YKL085W, strain MDH1 (second series), stronger effect = lower value 1 | S. cerevisiae deletion strains, locus YKL085W, strain MDH1, stronger effect = lower value 1 | S. cerevisiae deletion strains, locus YKL160W, strain elf1, stronger effect = lower value 0.991 | S. cerevisiae deletion strains, locus YKL190W, strain CNB1, stronger effect = lower value 1 | S. cerevisiae deletion strains, locus YKR001C, strain vps1, stronger effect = lower value 0.994 | S. cerevisiae deletion strains, locus YKR026C, strain gcn3, stronger effect = lower value 1 | S. cerevisiae deletion strains, locus YKR091W, strain srl3, stronger effect = lower value 0.994 | S. cerevisiae deletion strains, locus YLL001W, strain dnm1, stronger effect = lower value 0.982 | S. cerevisiae deletion strains, locus YLL026W, stronger effect = lower value 1 | S. cerevisiae deletion strains, locus YLL041C, strain sdh2, stronger effect = lower value 1 | S. cerevisiae deletion strains, locus YLR027C, strain aat2, stronger effect = lower value 1 | S. cerevisiae deletion strains, locus YLR039C, strain RIC1, stronger effect = lower value 1.05 | S. cerevisiae deletion strains, locus YLR058C, strain SHM2, stronger effect = lower value 1.02 | S. cerevisiae deletion strains, locus YLR102C, strain apc9, stronger effect = lower value 0.994 | S. cerevisiae deletion strains, locus YLR113W, strain HOG1, stronger effect = lower value 0.988 | S. cerevisiae deletion strains, locus YLR221C, strain rsa3, stronger effect = lower value 1 | S. cerevisiae deletion strains, locus YLR258W, strain gsy2, stronger effect = lower value 0.988 | S. cerevisiae deletion strains, locus YLR262C, strain YPT6 (second series), stronger effect = lower value 0.985 | S. cerevisiae deletion strains, locus YLR262C, strain YPT6, stronger effect = lower value 1.05 | S. cerevisiae deletion strains, locus YLR268W, strain sec22, stronger effect = lower value 0.997 | S. cerevisiae deletion strains, locus YLR320W, strain mms22, stronger effect = lower value 0.993 | S. cerevisiae deletion strains, locus YLR330W, strain CHS5, stronger effect = lower value 1.01 | S. cerevisiae deletion strains, locus YLR342W, strain FKS1 (second series), stronger effect = lower value 1.02 | S. cerevisiae deletion strains, locus YLR342W, strain FKS1, stronger effect = lower value 1 | S. cerevisiae deletion strains, locus YLR357W, strain rsc2, stronger effect = lower value 0.998 | S. cerevisiae deletion strains, locus YLR370C, strain arc18, stronger effect = lower value 1.01 | S. cerevisiae deletion strains, locus YLR371W, strain rom2, stronger effect = lower value 0.986 | S. cerevisiae deletion strains, locus YLR384C, strain iki3, stronger effect = lower value 0.999 | S. cerevisiae deletion strains, locus YLR418C, strain cdc73, stronger effect = lower value 0.951 | S. cerevisiae deletion strains, locus YML016C, strain PPZ1, stronger effect = lower value 1.02 | S. cerevisiae deletion strains, locus YML032C, strain rad52, stronger effect = lower value 0.991 | S. cerevisiae deletion strains, locus YML120C, strain ndi1, stronger effect = lower value 0.995 | S. cerevisiae deletion strains, locus YML124C, strain tub3, stronger effect = lower value 0.991 | S. cerevisiae deletion strains, locus YMR058W, strain fet3, stronger effect = lower value 1 | S. cerevisiae deletion strains, locus YMR078C, strain ctf18, stronger effect = lower value 0.998 | S. cerevisiae deletion strains, locus YMR125W, strain sto1, stronger effect = lower value 0.982 | S. cerevisiae deletion strains, locus YMR129W, stronger effect = lower value 0.996 | S. cerevisiae deletion strains, locus YMR205C, strain PFK2, stronger effect = lower value 1.01 | S. cerevisiae deletion strains, locus YMR223W, strain ubp8, stronger effect = lower value 0.99 | S. cerevisiae deletion strains, locus YMR231W, strain pep5, stronger effect = lower value 0.994 | S. cerevisiae deletion strains, locus YMR263W, strain SAP30, stronger effect = lower value 0.993 | S. cerevisiae deletion strains, locus YMR307W, strain GAS1, stronger effect = lower value 1.04 and 0.978 | S. cerevisiae deletion strains, locus YNL067W, strain RPL9B, stronger effect = lower value 1.03 | S. cerevisiae deletion strains, locus YNL071W, strain lat1, stronger effect = lower value 1.01 | S. cerevisiae deletion strains, locus YNL128W, strain TEP1, stronger effect = lower value 1.01 and 1.02 | S. cerevisiae deletion strains, locus YNL175C, strain NOP13, stronger effect = lower value 1.02 | S. cerevisiae deletion strains, locus YNL183C, strain NPR1, stronger effect = lower value 0.923 | S. cerevisiae deletion strains, locus YNL197C, strain WHI3, stronger effect = lower value 1.02 | S. cerevisiae deletion strains, locus YNL209W, strain ssb2, stronger effect = lower value 1 | S. cerevisiae deletion strains, locus YNL224C, strain SQS1, stronger effect = lower value 0.998 | S. cerevisiae deletion strains, locus YNL233W, strain BNI4, stronger effect = lower value 1.02 | S. cerevisiae deletion strains, locus YNL248C, strain rpa49, stronger effect = lower value 0.998 | S. cerevisiae deletion strains, locus YNL250W, strain rad50, stronger effect = lower value 0.992 | S. cerevisiae deletion strains, locus YNL271C, strain bni1, stronger effect = lower value 0.994 | S. cerevisiae deletion strains, locus YNL298W, strain CLA4, stronger effect = lower value 0.993 | S. cerevisiae deletion strains, locus YNL307C, strain MCK1, stronger effect = lower value 1 | S. cerevisiae deletion strains, locus YNL322C, strain KRE1 (second series), stronger effect = lower value 1 | S. cerevisiae deletion strains, locus YNL322C, strain KRE1, stronger effect = lower value 1 | S. cerevisiae deletion strains, locus YNR049C, strain mso1, stronger effect = lower value 1.01 | S. cerevisiae deletion strains, locus YNR052C, strain pop2, stronger effect = lower value 0.991 | S. cerevisiae deletion strains, locus YOL006C, strain TOP1, stronger effect = lower value 1.03 | S. cerevisiae deletion strains, locus YOL012C, strain htz1 1.06 | S. cerevisiae deletion strains, locus YOL147C, strain pex11, stronger effect = lower value 0.991 | S. cerevisiae deletion strains, locus YOR001W, strain rrp6, stronger effect = lower value 0.989 | S. cerevisiae deletion strains, locus YOR061W, strain CKA2, stronger effect = lower value 1.01 | S. cerevisiae deletion strains, locus YOR069W, strain VPS5, stronger effect = lower value 1.01 | S. cerevisiae deletion strains, locus YOR070C, strain gyp1, stronger effect = lower value 1 | S. cerevisiae deletion strains, locus YOR080W, strain dia2, stronger effect = lower value 0.98 | S. cerevisiae deletion strains, locus YOR083W, strain WHI5 (second series), stronger effect = lower value 1.02 | S. cerevisiae deletion strains, locus YOR083W, strain WHI5, stronger effect = lower value 0.996 | S. cerevisiae deletion strains, locus YOR106W, strain vam3, stronger effect = lower value 1 | S. cerevisiae deletion strains, locus YOR136W, strain idh2, stronger effect = lower value 0.995 | S. cerevisiae deletion strains, locus YOR144C, strain elg1, stronger effect = lower value 0.994 | S. cerevisiae deletion strains, locus YOR184W, strain ser1, stronger effect = lower value 0.977 | S. cerevisiae deletion strains, locus YOR231W, strain MKK1, stronger effect = lower value 1.01 | S. cerevisiae deletion strains, locus YOR265W, strain rbl2, stronger effect = lower value 1.01 | S. cerevisiae deletion strains, locus YOR270C, strain vph1, stronger effect = lower value 1.06 | S. cerevisiae deletion strains, locus YOR290C, strain snf2, stronger effect = lower value 0.987 | S. cerevisiae deletion strains, locus YOR316C, strain cot1, stronger effect = lower value 0.996 | S. cerevisiae deletion strains, locus YPL051W, strain arl3, stronger effect = lower value 0.996 | S. cerevisiae deletion strains, locus YPL055C, strain LGE1, stronger effect = lower value 0.993 | S. cerevisiae deletion strains, locus YPL078C, strain atp4, stronger effect = lower value 1 | S. cerevisiae deletion strains, locus YPL106C, strain sse1, stronger effect = lower value 0.955 | S. cerevisiae deletion strains, locus YPL240C, strain hsp82, stronger effect = lower value 0.986 | S. cerevisiae deletion strains, locus YPL241C, strain CIN2, stronger effect = lower value 1.01 | S. cerevisiae deletion strains, locus YPL256C, strain CLN2, stronger effect = lower value 0.996 | S. cerevisiae deletion strains, locus YPR119W, strain clb2, stronger effect = lower value 0.991 | S. cerevisiae deletion strains, locus YPR141C, strain kar3, stronger effect = lower value 0.98 | S. cerevisiae deletion strains, locus YPR163C, strain tif3, stronger effect = lower value 0.999 | S. cerevisiae deletion strains, locus YPR167C, strain met16, stronger effect = lower value 0.996 | S. cerevisiae deletion strains, strain wtn01, stronger effect = lower value 1 | S. cerevisiae strains, strain wild type, stronger effect = lower value 1.01
